# Assay results from PubChem BioAssay (NCATS).
# Values joined by “and” are separate entries in the source; they are usually repeats but may differ in a detail not shown here. Identical values can stand only once. Inconclusive results are not listed. Where a call stands in place of a potency, no number is given. A number with no mark means an inactive call. Active and inactive are the calls of the source. Calls come from the whole dose curve; as a rule, active = well fitted curve in the direction sought with a large enough effect; inconclusive = small, poorly fitted or top-dose-only effect, or another doubt; inactive = no such curve, though single readings can be large; an effect the other way counts as inactive or inconclusive.
# Biological target: Voltage-gated inwardly rectifying potassium channel KCNH2 (Homo sapiens) (UniProt Q12809)
# Sequence (Q12809 whole entry, looked up): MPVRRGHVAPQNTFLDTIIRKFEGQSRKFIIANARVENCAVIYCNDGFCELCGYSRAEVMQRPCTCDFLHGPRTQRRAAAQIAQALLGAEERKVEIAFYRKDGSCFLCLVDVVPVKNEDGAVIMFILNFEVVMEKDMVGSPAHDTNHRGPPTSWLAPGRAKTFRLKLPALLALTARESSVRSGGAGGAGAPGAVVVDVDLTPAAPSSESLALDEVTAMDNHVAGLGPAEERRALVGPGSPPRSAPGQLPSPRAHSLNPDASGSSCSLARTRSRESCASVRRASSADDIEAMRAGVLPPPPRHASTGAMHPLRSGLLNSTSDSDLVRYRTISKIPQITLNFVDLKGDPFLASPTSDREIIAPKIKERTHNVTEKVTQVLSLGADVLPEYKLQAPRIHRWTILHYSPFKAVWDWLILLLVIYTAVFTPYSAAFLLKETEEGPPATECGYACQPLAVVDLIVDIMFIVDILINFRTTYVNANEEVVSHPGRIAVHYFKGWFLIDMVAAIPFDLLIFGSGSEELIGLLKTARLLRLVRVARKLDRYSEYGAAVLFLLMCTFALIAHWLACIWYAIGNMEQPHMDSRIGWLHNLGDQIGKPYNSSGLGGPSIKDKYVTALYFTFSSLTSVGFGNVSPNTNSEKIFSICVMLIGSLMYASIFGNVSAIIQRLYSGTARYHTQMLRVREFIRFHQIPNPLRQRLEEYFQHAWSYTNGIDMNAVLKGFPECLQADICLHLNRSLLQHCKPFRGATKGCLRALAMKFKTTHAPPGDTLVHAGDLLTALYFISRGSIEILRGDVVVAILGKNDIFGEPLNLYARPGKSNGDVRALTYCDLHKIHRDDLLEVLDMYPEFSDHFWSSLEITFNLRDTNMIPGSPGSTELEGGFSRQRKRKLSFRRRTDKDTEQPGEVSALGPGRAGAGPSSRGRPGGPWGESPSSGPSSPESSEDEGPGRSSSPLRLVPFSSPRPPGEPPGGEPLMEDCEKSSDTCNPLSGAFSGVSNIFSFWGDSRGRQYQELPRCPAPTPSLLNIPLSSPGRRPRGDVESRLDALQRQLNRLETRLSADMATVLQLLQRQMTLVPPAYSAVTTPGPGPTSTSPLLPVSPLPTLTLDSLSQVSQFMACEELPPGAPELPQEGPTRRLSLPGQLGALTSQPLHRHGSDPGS
# Test: qHTS Assay for Small Molecule Inhibitors of the Human hERG Channel Activity (AID 588834);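 note: lower thallium flux fluorescence means stronger hERG block; nearly all actives have a fitted effect of over 50% in size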; note: potency is the fitted concentration of half-maximal effect; for activity change, negative = inhibition: top concentration of the series differs between compounds
# Conditions: U2OS BacMam hERG, FluxOR thallium flux fluorescence; series mostly up to 46.1 µM
# Procedure, shortened: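 Thallium serves as surrogate for K+ influx through BacMam-delivered hERG in U2OS cells. Compounds are added for about 10 minutes after dye loading; stimulation buffer then starts flux, monitored kinetically on FDSS.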
row,Compound,Potency
1,CN1CCC(O)(c2ccc(F)cc2)C(C(=O)c2ccc(F)cc2)C1 (centres undefined),14.1 µM (active)
2,CCCCCCCCCC(=O)O[C@H]1CC[C@H]2[C@@H]3CCC4=CC(=O)CC[C@@H]4[C@H]3CC[C@]12C,inactive
3,Cc1nnc2n1-c1ccc(Cl)cc1C(c1ccccc1)=NC2,inactive
4,CN1C(=O)CC(=O)N(c2ccccc2)c2cc(Cl)ccc21,inactive
5,C=C(C)[C@H]1CN[C@H](C(=O)O)[C@H]1CC(=O)O,inactive
6,O=C1CN=C(c2ccccc2)c2cc([N+](=O)[O-])ccc2N1,inactive
7,CCC1(CC)C(=O)C=CNC1=O,inactive
8,CC(C)(C)NCC(O)c1ccccc1Cl (centres undefined),inactive
9,CC(C)=CC1C(C(=O)OCN2C(=O)C3=C(CCCC3)C2=O)C1(C)C (centres undefined),20 µM (active)
10,COC1CC(=C(c2cccs2)c2cccs2)C[N+](C)(C)C1 (centres undefined),inactive
11,O=C(N/N=C/c1ccc([N+](=O)[O-])o1)c1cc([N+](=O)[O-])cc([N+](=O)[O-])c1O,inactive
12,CCCCC/C=C\C/C=C\C/C=C\C/C=C\CCCC(=O)NCC(=O)O,inactive
13,C=CCN1C[C@H](C)N([C@H](c2ccc(C(=O)N(CC)CC)cc2)c2cccc(OC)c2)C[C@H]1C,3.98 µM (active)
14,Cc1nnc2n1-c1ccc(Cl)cc1C(c1ccccc1Cl)=NC2,inactive
15,O=C(CCCN1CCC2(CC1)C(=O)NCN2c1ccccc1)c1ccc(F)cc1,1.78 µM (active) and 1 µM (active)
16,CC(=O)NC1CCSC1=O (centres undefined),inactive
17,Clc1ccc2c(c1)C(c1ccccc1)=NCc1nncn1-2,inactive

# Biological target: Luciferin 4-monooxygenase (Photinus pyralis) (UniProt P08659)
# Sequence (P08659 whole entry, looked up): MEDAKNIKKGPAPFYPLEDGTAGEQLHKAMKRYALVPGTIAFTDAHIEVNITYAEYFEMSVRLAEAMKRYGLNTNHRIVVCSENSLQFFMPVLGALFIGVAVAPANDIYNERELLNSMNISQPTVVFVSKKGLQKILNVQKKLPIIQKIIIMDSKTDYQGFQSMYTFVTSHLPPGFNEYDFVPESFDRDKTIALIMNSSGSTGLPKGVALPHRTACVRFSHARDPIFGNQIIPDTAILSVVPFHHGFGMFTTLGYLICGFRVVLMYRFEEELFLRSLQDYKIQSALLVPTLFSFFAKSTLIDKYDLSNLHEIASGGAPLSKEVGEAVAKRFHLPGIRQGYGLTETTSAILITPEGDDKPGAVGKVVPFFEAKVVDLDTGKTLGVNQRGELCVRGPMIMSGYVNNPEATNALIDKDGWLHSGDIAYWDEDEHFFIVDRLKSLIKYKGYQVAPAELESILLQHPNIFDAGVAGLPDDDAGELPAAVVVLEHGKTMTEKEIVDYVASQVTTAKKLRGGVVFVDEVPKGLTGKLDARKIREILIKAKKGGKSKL
# Test: Biochemical firefly luciferase enzyme assay for NPC (AID 624030); note: nearly all actives have a fitted effect of over 70% in size; note: potency is the fitted concentration of half-maximal effect;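 for activity change, negative = inhibition: purified P. pyralis luciferase at 10 nM with luciferin and ATP substrate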
# Conditions: purified P. pyralis luciferase, luminescence, 5 min; series mostly up to 58.6 µM
# Procedure, shortened: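 Direct inhibition of firefly luciferase enzyme (10 nM final, 50 mM Tris Acetate) assessed by luminescence within 5 minutes. Percent activity scaled between DMSO and PTC124 positive control, with concentration-effect curves classified by fit quality and response.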
Compound,Potency,"activity change, negative = inhibition"
CNC(C)(C)Cc1ccccc1,inactive,
O=C1OC(c2ccc(O)c(S(=O)(=O)O)c2)(c2ccc(O)c(S(=O)(=O)O)c2)c2c(Br)c(Br)c(Br)c(Br)c21,28.7 µM (active),
COc1c2c(cc3c1OCO3)CCN(C)C2,inactive,
NC(=O)CS(=O)C(c1ccccc1)c1ccccc1 (centres undefined),inactive,
CN1C(=O)NC(=O)C(C)(C2=CCCCC2)C1=O (centres undefined),inactive,
COP(=S)(OC)Oc1ccc(S(=O)(=O)N(C)C)cc1,inactive,
COc1cccc([C@@]2(O)CCCC[C@@H]2CN(C)C)c1,inactive,
O=c1[nH]oc2c1CCNC2,inactive,
CCCCCCC(=O)CCCCCC/C=C/C[C@@H](O)[C@H](O)[C@@](N)(CO)C(=O)O,inactive,
CN1C(=O)CCS(=O)(=O)C1c1ccc(Cl)cc1 (centres undefined),inactive,
C[C@](O)(CS(=O)(=O)c1ccc(F)cc1)C(=O)Nc1ccc(C#N)c(C(F)(F)F)c1,inactive,
NNc1ccccc1,inactive,
COc1ccc2c(c1)C13CCCC[C@@H]1C(C2)N(C)CC3 (some centres undefined),inactive,
NC(=O)c1cc([N+](=O)[O-])cc([N+](=O)[O-])c1,inactive,
CCC1(c2ccccc2)C(=O)N(COC)C(=O)N(COC)C1=O,inactive,
CC(C)(C)NCC(O)c1cc(Cl)c(N)c(C(F)(F)F)c1 (centres undefined),inactive,

Compound,Potency,"activity change, negative = inhibition"
CN1CCC(O)(c2ccc(F)cc2)C(C(=O)c2ccc(F)cc2)C1 (centres undefined),inactive,
CCCCCCCCCC(=O)O[C@H]1CC[C@H]2[C@@H]3CCC4=CC(=O)CC[C@@H]4[C@H]3CC[C@]12C,inactive,
Cc1nnc2n1-c1ccc(Cl)cc1C(c1ccccc1)=NC2,inactive,
CN1C(=O)CC(=O)N(c2ccccc2)c2cc(Cl)ccc21,inactive,
C=C(C)[C@H]1CN[C@H](C(=O)O)[C@H]1CC(=O)O,inactive,
O=C1CN=C(c2ccccc2)c2cc([N+](=O)[O-])ccc2N1,inactive,
CCC1(CC)C(=O)C=CNC1=O,inactive,
CC(C)(C)NCC(O)c1ccccc1Cl (centres undefined),inactive,
CC(C)=CC1C(C(=O)OCN2C(=O)C3=C(CCCC3)C2=O)C1(C)C (centres undefined),inactive,
COC1CC(=C(c2cccs2)c2cccs2)C[N+](C)(C)C1 (centres undefined),inactive,
O=C(N/N=C/c1ccc([N+](=O)[O-])o1)c1cc([N+](=O)[O-])cc([N+](=O)[O-])c1O,36.1 µM (active),
CCCCC/C=C\C/C=C\C/C=C\C/C=C\CCCC(=O)NCC(=O)O,,-1.65% [at 5.2 µM]
C=CCN1C[C@H](C)N([C@H](c2ccc(C(=O)N(CC)CC)cc2)c2cccc(OC)c2)C[C@H]1C,inactive,
Cc1nnc2n1-c1ccc(Cl)cc1C(c1ccccc1Cl)=NC2,inactive,
O=C(CCCN1CCC2(CC1)C(=O)NCN2c1ccccc1)c1ccc(F)cc1,inactive,
Clc1ccc2c(c1)C(c1ccccc1)=NCc1nncn1-2,inactive,

# System: not listed separately
# Test: S16 Schwann cell viability assay (CellTiter-Glo assay) (AID 624031);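 note: cellular ATP luminescence as a viability measure; nearly all actives have a fitted effect of over 70% in size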
# Conditions: S16 rat Schwann cells viability, 24 h; series mostly up to 57.5 µM
# Procedure, shortened: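 Native S16 rat Schwann cells, 500-750 cells/well in DMEM with 10% FBS, dosed with compound after overnight culture and incubated 24h at 37 degree Celsius/5% CO2. Viability by CellTiter-Glo luminescence; % activity normalized to no-cell wells and DMSO-treated cells.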
Compound,outcome,"activity change, negative = cytotoxicity"
CNC(C)(C)Cc1ccccc1,inactive,
O=C1OC(c2ccc(O)c(S(=O)(=O)O)c2)(c2ccc(O)c(S(=O)(=O)O)c2)c2c(Br)c(Br)c(Br)c(Br)c21,inactive,
COc1c2c(cc3c1OCO3)CCN(C)C2,inactive,
NC(=O)CS(=O)C(c1ccccc1)c1ccccc1 (centres undefined),inactive,
CN1C(=O)NC(=O)C(C)(C2=CCCCC2)C1=O (centres undefined),inactive,
COP(=S)(OC)Oc1ccc(S(=O)(=O)N(C)C)cc1,inactive,
COc1cccc([C@@]2(O)CCCC[C@@H]2CN(C)C)c1,inactive,
O=c1[nH]oc2c1CCNC2,inactive,
CCCCCCC(=O)CCCCCC/C=C/C[C@@H](O)[C@H](O)[C@@](N)(CO)C(=O)O,inactive,
c1ccc2c(c1)sc1ccccc12,inactive,
CN1C(=O)CCS(=O)(=O)C1c1ccc(Cl)cc1 (centres undefined),inactive,
NNc1ccccc1,inactive,
C[C@]12CC[C@@H]3c4ccc(OC(=O)N(CCCl)CCCl)cc4CC[C@H]3[C@@H]1CC[C@@H]2O,inactive,
COc1ccc2c(c1)C13CCCC[C@@H]1C(C2)N(C)CC3 (some centres undefined),inactive,
NC(=O)c1cc([N+](=O)[O-])cc([N+](=O)[O-])c1,inactive,
CCC1(c2ccccc2)C(=O)N(COC)C(=O)N(COC)C1=O,inactive,
CC(C)(C)NCC(O)c1cc(Cl)c(N)c(C(F)(F)F)c1 (centres undefined),inactive,
CCCCCCCCCC(=O)O[C@H]1CC[C@H]2[C@@H]3CCC4=CC(=O)CC[C@@H]4[C@H]3CC[C@]12C,inactive,
Cc1nnc2n1-c1ccc(Cl)cc1C(c1ccccc1)=NC2,inactive,
CN1C(=O)CC(=O)N(c2ccccc2)c2cc(Cl)ccc21,inactive,
C=C(C)[C@H]1CN[C@H](C(=O)O)[C@H]1CC(=O)O,inactive,
O=C1CN=C(c2ccccc2)c2cc([N+](=O)[O-])ccc2N1,inactive,
CCC1(CC)C(=O)C=CNC1=O,inactive,
CC(C)(C)NCC(O)c1ccccc1Cl (centres undefined),inactive,
CC(C)=CC1C(C(=O)OCN2C(=O)C3=C(CCCC3)C2=O)C1(C)C (centres undefined),inactive,
COC1CC(=C(c2cccs2)c2cccs2)C[N+](C)(C)C1 (centres undefined),inactive,
O=C(N/N=C/c1ccc([N+](=O)[O-])o1)c1cc([N+](=O)[O-])cc([N+](=O)[O-])c1O,inactive,
CCCCC/C=C\C/C=C\C/C=C\C/C=C\CCCC(=O)NCC(=O)O,,-23.3% [at 5.34 µM]
Cc1nnc2n1-c1ccc(Cl)cc1C(c1ccccc1Cl)=NC2,inactive,
O=C(CCCN1CCC2(CC1)C(=O)NCN2c1ccccc1)c1ccc(F)cc1,inactive,
